# GLP1R ag – GLP-1 receptor (human) agonism. hit rate 0.007% among 380,000. Potency, µM (highest dose often 45.6 µM), for inactives: at the highest dose activation, actives largely listed as activators. HEK293 GLP-1R CRE-luciferase, luminescence, 4-6 h; cells express a hypersensitive GLP-1R form. AID 624172. P43220; further: potency means the concentration at half of the fitted maximal effect; % of control where 0% means no effect
# GLP1R inv ag – inverse agonists of human GLP-1 receptor; hit rate 1.6% among 410,000; P43220; HEK293 GLP-1R CRE-luciferase, luminescence, 24 h; GLP-1R form is constitutively active; Potency, µM (top dose mostly 38.3 µM), for the others: at the highest dose activity change, negative = inhibition, most hits filed as inhibitors; AID 624417; further: potency means the concentration at half of the fitted maximal effect; on the % scale 0 is the no-effect control and ±100 the full control effect; nearly all actives have a fitted effect of over 55% in size
#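 Constitutively active GLP-1R drives a cAMP-responsive luciferase in stably transfected HEK293 cells; test compounds are added after overnight (12 h) attachment and left 24 hr, and signal loss in luminescence marks inhibition.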
# GLP1R cytotox – cytotoxicity counter-screen for GLP-1 receptor inverse agonists; HEK293 cAMP-luciferase reporter cells, luminescence, 24 h; Potency, µM (doses to about 38.3 µM), for inactives: top-dose activity change, negative = inhibition, actives largely listed as inhibitors; hit rate 0.13% among 410,000; AID 624418;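 further: loss of luciferase light is scored as toxicity; potency means the concentration at half of the fitted maximal effect; on the % scale 0 is the no-effect control and ±100 the full control effect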
#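 1536-well qHTS counterscreen of the MLSMR; 200 cells/uL, 12 h pre-incubation, 23 nL cpd, 24 h at 37 deg C 5% CO2, luciferase detection reagent, 12 min RT, luminescence. Inhibition = undesired.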
# ClpP mod – qHTS Assay for Activators of ClpP; Potency, µM (top dose mostly 57.5 µM), without a hit: at the highest dose activity change, negative = active; hit rate 1.9% among 340,000; AID 651965, 2013; purified B. subtilis ClpP, FRET peptide cleavage, 20 min; active means well fitted falling curve with a large enough effect; inconclusive means small, poorly fitted or top-dose-only effect; inactive means no such curve, though single readings can be large or run the other way; further: potency means the concentration at half of the fitted maximal effect; the source files actives as falling curves though it sought activators and does not explain the sign; nearly all actives have a fitted effect of over 65% in size
# Target sequence (P80244 whole entry, looked up): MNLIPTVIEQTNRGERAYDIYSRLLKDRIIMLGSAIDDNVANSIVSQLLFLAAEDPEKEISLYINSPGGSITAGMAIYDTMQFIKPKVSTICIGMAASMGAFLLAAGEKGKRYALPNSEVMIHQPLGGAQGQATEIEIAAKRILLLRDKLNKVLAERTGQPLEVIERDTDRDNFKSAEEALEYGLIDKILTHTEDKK
#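 ClpP 10 microg/mL final, pH 8 Tris/KCl buffer with BSA, glycerol, Tween-20; compound pinned in; FRET-FV substrate; RT 20 min; Ex320/Em430; ΔFRET vs ADEP 5.8 microM, DMSO, no enzyme.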
# DRD3 agonist – activates the human D3 dopamine receptor. P35462. D3R DiscoveRx beta-arrestin cells, luminescence, 90 min. max activation, %. hit rate 0.58% among 410,000. AID 652048; in the data active means max activation above about 30%; further: 0% is about no effect
# Target sequence (P35462 whole entry, looked up): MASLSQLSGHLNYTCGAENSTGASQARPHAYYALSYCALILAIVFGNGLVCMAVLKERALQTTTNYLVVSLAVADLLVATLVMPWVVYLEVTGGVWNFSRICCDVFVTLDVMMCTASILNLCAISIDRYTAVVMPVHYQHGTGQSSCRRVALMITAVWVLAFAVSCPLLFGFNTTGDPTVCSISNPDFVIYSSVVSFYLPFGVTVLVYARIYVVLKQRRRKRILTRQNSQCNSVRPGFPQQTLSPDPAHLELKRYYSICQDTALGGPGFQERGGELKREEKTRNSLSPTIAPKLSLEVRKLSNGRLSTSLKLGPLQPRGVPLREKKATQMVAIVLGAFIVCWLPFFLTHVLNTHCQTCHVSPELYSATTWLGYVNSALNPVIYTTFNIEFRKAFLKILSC
#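 Agonist-mode cell screen: cells plated at 1500/well and incubated overnight at 37 °C, then exposed to library compounds for 90 min at 37 °C. Detection reagent was added for 30–60 min at room temperature, and luminescence was read.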
# D3 antag – blocks the human D3 dopamine receptor. D3R cells, DiscoveRx beta-arrestin luminescence, antagonist mode; stronger effect = lower value. hit rate 2.5% among 360,000. P35462. AID 652054. max response, negative = inhibition, %; in the data active means max response below about -50%; inconclusive means no clear call, values can overlap the other calls; further: on the % scale 0 is the no-effect control and ±100 the full control effect
#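 Cells expressing the human receptor were seeded at 1500 cells/well, incubated overnight at 37 degrees C in 5% CO2, then exposed to library compounds with dopamine controls for 90 minutes at 37 degrees C before luminescent detection.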
# * = called active by the depositor; ? = inconclusive; nt = no result given; [ ] = dose if it differs, or a comment. A selection: hits, their analogues and other compounds. The true share with any hit is near 5.7%. Unless noted, the call rests on the fitted dose curve; in most records, active means well fitted curve in the direction sought with a large enough effect; inconclusive means small, poorly fitted or top-dose-only effect, or another doubt; inactive means no such curve, though single readings can be large; an effect the other way counts as inactive or inconclusive.
SMILES,GLP1R ag,GLP1R inv ag,GLP1R cytotox,ClpP mod,DRD3 agonist,D3 antag
C[C@@H](CO)NC(=O)[C@@H]1C=C2c3cccc4[nH]cc(c34)C[C@H]2N(C)C1,nt,nt,nt,nt,38*,nt
Cc1cc(C)cc(NC(=O)Cn2cc(C(=O)c3cccs3)c3ccccc32)c1,nt,?,-5%,-27%,5,nt
CCC1(CC)C(=O)NC(=O)NC1=O,5%,nt,nt,nt,-6,nt
COc1cc2c(cc1OC)CN(C(=O)CCOc1ccccc1C)CC2,13%,-28%,?,-2%,3,13
CCOC(=O)c1c(N)n(CCN2CCCCC2)c2nc3ccccc3nc12,4%,5%,201%,32µM*,1,-27
CN1CCN(c2cc(N3CCc4ccccc4C3)c(F)cc2[N+](=O)[O-])CC1,0%,?,?,0%,-22,-61*
CCOc1cccc(-c2nn(-c3ccccc3)cc2/C=C(/C#N)C(=O)NCCCn2ccnc2)c1,-2%,?,?,25µM*,-9,-17
COC1=C(C)C(=O)c2c(c(COC(N)=O)c3n2C[C@@H]2[C@@H]3N2C)C1=O (stereo partly specified),nt,nt,nt,3%,nt,nt
CCCCCSc1cc(O)c(C(CNC)C(C)C)cc1OC (stereo unspecified),9%,10µM*,-16%,0%,4,-1
Cn1ncnc2c(=O)n(C)c(=O)nc1-2,-10%,?,?,1%,-10,-81*
COC(=O)C1=C(c2cccc(C#N)c2)C[C@@H]2CC[C@H]1N2C(=O)NCc1cc(C)oc1C(F)(F)F,5%,1%,29%,-4%,-6,?
CCC(=O)O[C@](Cc1ccccc1)(c1ccccc1)[C@H](C)CN(C)C,nt,nt,nt,nt,55*,nt
Nc1ccccc1C(=O)OCCOc1ccccc1,-2%,?,0%,28µM*,-1,4
COc1cc(C)cc(CN2CC=C(c3ccccc3)CC2)c1O,17%,?,14%,1%,-7,?
CC1(C)COC(Nc2cccc(Cl)c2)=N1,-5%,2%,13%,3%,14,-55*
COC(=O)C1=C(c2ccc(OC(F)(F)F)cc2)C[C@@H]2CC[C@H]1N2C(=O)NCCO,13%,-3%,1%,1%,5,33
O=C(NC(c1ccc(-c2ccccc2)cc1)c1cnccn1)C1CCN(Cc2ccc(Oc3ccccc3)cc2)CC1 (stereo unspecified),1%,4µM*,?,-2%,-20,-54*
COC1=CC(=O)c2c(ccc3ncnc(N)c23)C1=O,-5%,?,?,0%,-12,-65*
CC(C)CC(=O)Nc1ccc(C(=O)Cn2c(=O)oc3ccccc32)cc1,-5%,?,-28%,-1%,1,-25
O=C1c2cccc3cc([N+](=O)[O-])cc(c23)C(=O)N1c1ccccc1O,2%,33%,4%,nt,9,-10
Cc1cc(Cl)ccc1C(=O)C1CCCN(C2CCSCC2)C1 (stereo unspecified),3%,?,-21%,nt,-25,-76*
CC(=O)OC1N=C(c2ccccc2)c2ccccc2NC1=O (stereo unspecified),-4%,14%,-2%,1%,8,-50*
COc1ccc(C(C)=O)cc1CN1CC=C(c2ccccc2)CC1,8%,12%,-15%,nt,-19,-101*
CC(CO)NC(=O)C1C=C2c3cccc4[nH]cc(c34)CC2N(C)C1 (stereo unspecified),-1%,nt,nt,nt,nt,nt
COC(=O)C1=C(c2ccc(OCc3ccccc3)cc2)C[C@@H]2CC[C@H]1N2C(=O)NCCCc1ccccc1,-4%,-4%,17%,-12%,-9,-51*
SMILES,GLP1R ag,GLP1R inv ag,GLP1R cytotox,ClpP mod,DRD3 agonist,D3 antag
O=C(COc1ccccc1)N1CCN(C/C=C/c2ccccc2)CC1,-3%,-4%,3%,1%,0,?
CCOC(=O)C1=C(CSc2nc3ccccc3s2)NC(=O)NC1c1ccc(OC)cc1 (stereo unspecified),-1%,?,?,-4%,23,7
COC(=O)C1=C(c2ccc(OCc3ccccc3)cc2)C[C@@H]2CC[C@H]1N2C(=O)NCc1ccccc1OC,5%,13µM*,4%,-8%,-10,-25
COCCn1cc(C(=O)N2CCC3(CC2)OCCO3)c2c3ccccc3n(C)c2c1=O,5%,0%,-4%,20µM*,23,18
O=c1[nH]c(=O)n(-c2cccc3ccccc23)c(O)c1C=NCc1ccc2c(c1)OCO2,-8%,7%,-13%,0%,-1,-63*
O=[N+]([O-])C(Br)(CO)CO,-4%,nt,nt,nt,-1,nt
CC(=O)c1ccc(NC2=NCCCS2)cc1,12%,8%,0%,nt,15,11
O=P(O)(O)C(O)C(F)(F)C(F)(F)C(F)(F)C(F)F (stereo unspecified),7%,0%,65%,-1%,0,-11
COc1ccc([C@H]2C[C@@H](O)[C@H](n3cc(COC(=O)c4ccccc4)nn3)CN2CC2CCCCC2)cc1,-1%,11µM*,-29%,-6%,-1,-2
COC(=O)[C@H](Cc1ccccc1)N(Cc1ccccc1)S(=O)(=O)N(Cc1ccccc1)[C@@H](Cc1ccccc1)C(=O)OC,0%,?,-5%,3%,19,24
CCCC12CN3CC(C)(CN(C1)C3c1ccccn1)C2=O (stereo unspecified),nt,5%,-17%,0%,6,nt
O=C(Cc1c(-c2ccccc2)nc2ccc(Br)cn12)N1CCCC1,8%,12%,1%,-6%,4,-9
Cc1ccc(-c2nc3c(=O)n(C)c(=O)nc-3n(C)n2)cc1,nt,nt,nt,-1%,nt,nt
OC[C@@H](O)[C@H]1O[C@@H]2O[C@H](C(Cl)(Cl)Cl)O[C@@H]2[C@H]1O,nt,nt,nt,nt,4,nt
FC(F)(F)c1ccc2c(c1)N(CCCN1CCN(CCCl)CC1)c1ccccc1S2,-1%,?,-16%,2%,-18,-78*
Cc1cc(N/N=C/c2ccc(O)c(C)c2O)nc(-c2ccccc2O)n1,-39%,?,10µM*,-3%,21,64
CCCCN(CC(O)COc1cccc(C)c1)CC(O)COc1cccc(C)c1 (stereo unspecified),-3%,?,?,1%,-10,-1
O=C(c1ccc2c3c(cccc13)CC2)C1CCCN(Cc2ncc[nH]2)C1 (stereo unspecified),0%,?,-3%,nt,-8,-12
CCOP(=O)(Nc1ccc2c(c1)C(=NNC(N)=S)c1ccccc1-2)OCC,-2%,?,13µM*,-6%,-15,-20

# From PubChem
